Shiga toxin inh = blocks Shiga toxin action in Vero cells | Vero cells, Shiga toxin protein synthesis inhibition reporter | inhibition, % at 38.7 µM | 290,000 compounds, 9.2% hits | AID 2315; in the data active = inhibition mostly above about 28%, no sharp cut-off; inactive = mostly below about 43%
Cycloheximide cs = affects cycloheximide protein synthesis inhibition readout, counter-screen | AID 2314 | cell reporter, cycloheximide protein synthesis inhibition counterscreen | max response, % | 300,000 compounds, 12% hits; in the data active = max response mostly above about 13%, no sharp cut-off; inactive = mostly below about 14%; also: read at 38.3 µM for the half of the compounds with a filed dose
AMA1-RON2 inh = disrupts binding of P. falciparum AMA1 to RON2 | AlphaScreen AMA1-biotinylated RON2 peptide binding | Potency, µM (highest dose often 58.2 µM), usual class: inhibitors | 360,000 compounds, 0.2% hits; also: nearly all actives have a fitted effect of over 45% in size
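AMA1 (3D7) with his tag at 25 nM final met compounds first, then biotinylated RON2 peptide at 25 nM; detection used donor plus acceptor beads, 10 µg/mL apiece, read by AlphaScreen after 30 min at room temperature.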
SARS PLP yeast = inhibitors of SARS-CoV papain-like protease in yeast; S. cerevisiae expressing SARS-CoV PLpro, growth rescue; Potency, µM (top dose mostly 32.9 µM), usual class: activators; 330,000 compounds, 0.19% hits; AID 485353; calls by dose curve; also: nearly all actives have a fitted effect of over 55% in size
Pf growth 96h = P. falciparum growth inhibition at 96 hours; P. falciparum luciferase reporter growth, 96 h; AID 504834; Potency, µM (top dose mostly 28.7 µM), hits mostly inhibitors; 320,000 compounds, 6.9% hits
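P. falciparum expressing integrated firefly luciferase, in erythrocytes at 2% hematocrit, 0.05% parasitemia, incubated with compounds 96 h at 37 C, 5% CO2. Growth inhibition read as loss of luminescence; two-generation exposure targets delayed-death apicoplast inhibitors.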
Pf growth 48h = P. falciparum growth inhibition at 48 hours (one generation); 310,000 compounds, 5.9% hits; P. falciparum luciferase growth in erythrocytes, 48 h; Potency, µM (highest dose often 28.7 µM), most hits filed as inhibitors
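Read-out is firefly luciferase luminescence from an integrated reporter in P. falciparum, so falling signal marks reduced parasite growth. Infected erythrocytes were at 2% hematocrit and 0.1% parasitemia (final) in Albumax-supplemented RPMI 1640.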
Hits are given with their value; - = inactive; ? = inconclusive; . = no result given; ! = repeats disagree; [ ] = dose if it differs, or a comment. Compounds with a hit are over-represented: about 19% of the library has one in this group of screens. Unless noted, calls follow the shape of the dose curve; as a rule, active = well fitted curve in the direction sought with a large enough effect; inconclusive = small, poorly fitted or top-dose-only effect, or another doubt; inactive = no such curve, though single readings can be large; an effect the other way counts as inactive or inconclusive.

SMILES	Shiga toxin inh	Cycloheximide cs	AMA1-RON2 inh	SARS PLP yeast	Pf growth 96h	Pf growth 48h
CCOc1ccc(CNC(=O)c2ccc(Sc3ccc(C)cc3)c(NC(C)=O)c2)cc1OC	-	-	-	-	12µM	-
C/C(=N/Nc1nc(-c2ccccc2)cc(-c2ccccc2)n1)c1ccc(N)cc1	-	-	.	-	?	?
O=C(O)C[C@@H](O)C(=O)O	-	-	-	-	-	?
COc1ccc(C(CNC(=O)C(C)Sc2ccccc2)N2CCOCC2)cc1 (stereo not drawn)	.	.	-	.	.	.
COc1cccc(C2=NOC(C(=O)NC(C)C)C2)c1 (stereo not drawn)	-	-	-	-	.	?
Cc1ccc(S(=O)(=O)N2CCC(C(=O)Nc3cc(C(F)(F)F)ccc3N3CCOCC3)CC2)cc1C	.	.	-	-	9.3µM	?
C=CCNC(=S)N1CCN(C2CCCCC2)CC1	-	-	-	-	-	?
O=C(NCc1cccs1)c1ccc(CS(=O)Cc2ccc(Cl)cc2)o1 (stereo not drawn)	.	.	-	.	.	.
Cc1cccc(N=C2Sc3nc4c(C)c(C)ccc4cc3CN2CCN2CCOCC2)c1	-	-	-	-	7.4µM	12µM
COc1ccc(/C=C/C(=O)c2ccccc2)cc1COc1ccccc1F	-	-	-	-	?	?
Cc1ccc2nc(NC(=O)CN(C)S(=O)(=O)c3ccc(Br)s3)sc2c1	-	26.1	-	-	9.28µM	.
Cc1ccnc(NC(=S)NC(=O)/C=C/c2ccc(Cl)cc2)c1	26	26	-	-	4.1µM	-
CC(=O)N1c2ccccc2CCc2ccc([N+](=O)[O-])cc21	-	-	-	-	-	-
CC1(C(=O)NS(=O)(=O)c2ccc(Cl)s2)CCN1C(=O)c1ccc(C2CCCCC2)cc1 (stereo not drawn)	.	.	-	.	.	.
O=C(NCc1cccs1)c1ccc(N2CCCC2=O)cc1	53.1	36.0	-	-	-	.
CCS(=O)(=O)N1CCC(C(=O)NCc2ccc(F)cc2Cl)CC1	-	-	-	-	?	-
COCCCNC(=O)/C=C/c1c(Cl)cccc1Cl	-	-	-	-	-	-
Cc1cc(C(=O)COc2ccc(F)cc2Br)c(C)n1C	-	29.9	-	-	-	-
Cc1c(NC(=O)c2ccc(C(=O)Nc3c(C)n(C)n(-c4ccccc4)c3=O)cc2)c(=O)n(-c2ccccc2)n1C	.	-	-	-	-	-
CCN(Cc1nc2cc(Cl)ccc2c(=O)[nH]1)C(=O)CN1C(=O)NC2(CCCCC2C)C1=O (stereo not drawn)	.	.	-	-	-	?
Cc1cccc(Nc2ncnc3ccccc23)c1	-	34	-	-	-	-
N=c1c(S(=O)(=O)c2ccccc2)cc2c(=O)n3ccccc3nc2n1C1CCCCC1	.	.	-	.	.	.
CCn1c(NCc2ccc(OC)cc2)nc2ccccc21	22.7	12.0	-	-	-	-
C[C@@H]1CN([C@H](C)CO)C(=O)Cc2cc(NC(=O)Nc3ccccc3)ccc2O[C@@H]1CN(C)C(=O)Nc1ccc2c(c1)OCO2	.	.	-	-	.	.
COC(=O)c1cc(COC(=O)c2cccnc2SC)oc1C	-	-	-	-	-	-
SMILES	Shiga toxin inh	Cycloheximide cs	AMA1-RON2 inh	SARS PLP yeast	Pf growth 96h	Pf growth 48h
S=C(Nc1ccccc1)N1N=C(c2cccs2)CC1c1cccs1 (stereo not drawn)	20	-	-	-	-	?
O=C(Nc1ccc(Cl)cc1)c1ccc(-n2cncn2)c([N+](=O)[O-])c1	-	-	-	-	?	?
Cn1nc(-c2ccc(Cl)cc2)cc1NC(=O)Nc1ccccc1	66	31	-	-	-	-
CSc1ccccc1NC(=O)Cn1nnc(-c2ccc(S(C)(=O)=O)cc2)n1	-	-	-	-	-	-
Cc1ccc(C(=O)C(c2ccccc2)N2Cc3ccccc3C2=N)cc1 (stereo not drawn)	-	-	?	-	10µM	?
O=C1/C(=C\c2ccccc2)CCc2c1[nH]c1ccccc21	52.0	42.1	-	-	-	-
COc1nc(NCC(C)C)nc(Oc2ccc(OCc3ccccc3)nn2)n1	-	-	-	-	-	0.37µM
Cc1cc(CNC(=O)c2ccc3nc(Cc4ccccc4F)oc3c2)nn1C	94	42	-	-	2.1µM	-
CCOc1cc(N2CCOCC2)c(OCC)cc1NC(=O)c1cnccn1	.	.	-	-	.	.
COC(=O)c1cc(Br)ccc1OC(=O)c1cccnc1	-	-	-	-	-	-
Cc1cccc(N=c2oc3cc(O)ccc3cc2C(N)=O)c1	39	27	-	-	-	-
C=CCc1cccc2cc(C(=O)NCc3cccnc3)c(=O)oc12	-	-	-	-	-	-
CCC(C)C(Nc1ncnc2scc(-c3ccccc3)c12)C(=O)O (stereo not drawn)	-	-	-	-	-	-
Cc1ccc(N(Cc2ccccc2)C(=O)c2cc(S(=O)(=O)N3CCOCC3)ccc2F)cc1	.	.	-	-	?	12µM
Cc1ccc(NC(=O)c2sc(C)nc2C)c(C)c1	36	17	-	-	-	-
Cc1cc(C(=O)CSc2nncs2)c(C)n1-c1c(C)n(C)n(-c2ccccc2)c1=O	-	-	-	-	.	-
CCCCCn1c(SCc2cccc(C)c2)nc2c1c(=O)[nH]c(=O)n2C	-	-	-	-	9.3µM	?
CCN(CC)c1ncnc2c1ncn2[C@H]1CN(Cc2ccc(-c3ccccc3)cc2)C[C@@H](CO)O1	.	.	-	.	.	.
COc1ccc(N2CCN(C(=S)NCCc3ccccc3)CC2)cc1	.	.	-	.	.	.
O=C(Nc1cccc(C(F)(F)F)c1)c1cncs1	-	-	-	-	-	-
Cc1ccc(S(=O)(=O)N2CCCC(c3nnc4n3-c3ccccc3SC4)C2)cc1 (stereo not drawn)	-	-	-	-	13µM	-
CCOC(=O)c1cc(-c2ccccc2)nn1CCC#N	-	-	-	-	?	?
CCCCC1=CC2=C(c3ccco3)C(=O)C(C)(OC(=O)c3ccc(OC)cc3)C(=O)C2=CN1CCCN(CC)CC (stereo not drawn)	-	-	-	-	15µM	?
O=C(COC(=O)CSc1ccc2ccccc2c1)NCc1ccc2c(c1)OCO2	-	-	-[11.6 µM]	-	-	-
COc1ccc(-c2cc(=O)oc3cc(OC(C)C(=O)NCc4ccccn4)ccc23)cc1 (stereo not drawn)	-	-	-	4µM	?	?
SMILES	Shiga toxin inh	Cycloheximide cs	AMA1-RON2 inh	SARS PLP yeast	Pf growth 96h	Pf growth 48h
Fc1ccc(-c2cnn3c(-c4ccncc4)ccnc23)cc1	73	22	-	-	-	-
CC(=O)c1sc(NC(=O)C2COc3ccccc3O2)nc1C (stereo not drawn)	-	21	-	-	-	-
O=C(/C=C/c1ccc(-c2ccccc2)o1)c1ccccc1	72	74	-	-	-	-
O=C(CCCc1c[nH]c2ccccc12)N[C@@H](Cc1c[nH]c2ccccc12)C(=O)O	-	-	-	-	8.3µM	9.3µM
C/C(=N/NC(=O)c1cccs1)c1ccco1	94.9	56.0	-	-	-	-
Cc1cc(NCCCN(C)C)n2c(nc3ccccc32)c1C#N	-	-	-	-	-	-[0.00184 µM]
O=C(N/C(=C\c1ccco1)C(=O)N1CCCC1CO)c1ccccc1 (stereo not drawn)	-	-	-	-	-	-
CC(C)(C)C1=CC(O)(c2ccccc2)C=C(C(C)(C)C)C1=O	-	-	-	-	?	10.4µM
COc1ccc(NC(=S)Nc2cc(C)ccn2)c(OC)c1	75	28	-	-	-	-

High-throughput results deposited in PubChem BioAssay by National Center for Advancing Translational Sciences (NCATS).
